High-throughput results: PubChem BioAssay, several laboratories
Shown are actives, neighbours in structure and some others; about 4.1% of the full set was active somewhere.
MITF TRPM1 inh: reduces MITF-dependent TRPM1 promoter luciferase signal | inhibition, % at 12.5 µM | AID 488899 | SK-MEL-5 TRPM1 promoter luciferase, 24 h | actives 0.83% (n = 330,000);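 active means mean inhibition across replicates of 60% or more, whatever share of single replicates reaches that level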
TWEAK-Fn14 inh: blocks TWEAK-Fn14 interaction in a reporter cell assay. TWEAK-stimulated Fn14 reporter cells, luciferase luminescence, 8 h. inhibition, % at 10 µM. actives 2% (n = 360,000); in the data active means inhibition above about 50%
Shn3 inh set2: inhibitors of Schnurri-3 3'UTR reporter in osteoblasts | Clone20 osteoblast Shn3 3'UTR firefly luciferase, 24 h | inhibition, % at 12.5 µM | actives 0.52% (n = 360,000);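 active means mean inhibition of at least 75% with every replicate also reaching 75%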;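 further: 0% = median of neutral control wells and 100% = pilot-screen positive control compound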
TROY signal inh: TROY signaling inhibition. AID 1347056. inhibition, % at 10 µM. actives 0.98% (n = 360,000). Q293 LMP1-TROYcd NF-kB luciferase reporter, 4 h;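 active means compounds whose plate-normalised and pattern-corrected inhibition of the luciferase reporter signal at the single screening dose is 50% or more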
Peg3 prom inh: reduces Peg3 promoter-driven luciferase expression in HeLa; HeLa PEG-Prom luciferase reporter, luminescence, overnight; actives 1.7% (n = 360,000); inhibition, % at 20 µM;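 active means inhibition of at least 50% at 20 µM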
LMP1 NFkB inh: inhibitors of Epstein-Barr LMP1-induced NF-kappaB reporter; inhibition, % at 12.5 µM; LMP1-induced NF-kappaB luciferase reporter cells, luminescence; AID 504558; actives 0.69% (n = 350,000); in the data active means inhibition above about 41%;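 further: 0% = neutral control wells and 100% = reference inhibitor control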
* hit, by the source's call; . = not tested or not shown.

SMILES	MITF TRPM1 inh	TWEAK-Fn14 inh	Shn3 inh set2	TROY signal inh	Peg3 prom inh	LMP1 NFkB inh
COc1ccc(COC(=O)c2cc([N+](=O)[O-])ccc2N2CCOCC2)cc1F	66.1*	35.8	31.0	9.6	-4.9	1.3
Cc1cc(/C=N/n2cnnc2)c(C)n1-c1ccc(OCc2ccccc2F)cc1	-1.4	29.0	62.4	-0.9	-48.4	-5.9
CCOC(=O)Cc1ncccc1C(=O)Nc1ccc(Oc2ccccc2)cc1	15.5	-6.8	20.5	-1.4	-8.0	9.8
Cc1ccn(CC(=O)NC2CC(C)(C)Cc3c2cnn3-c2ccc(F)cc2)n1 (centres undefined)	-53.0	-22.4	-34.1	-43.7	-81.8	-21.2
O=C(NC(c1ccc(Cl)cc1)c1c(O)ccc2ccccc12)c1ccccc1 (centres undefined)	19.2	65.9*	3.1	51.7*	57.8*	-14.4
COc1ccc(Nc2nc(-c3c(C)nc4ncccn34)cs2)cc1	37.6	3.5	22.5	-2.1	-36.1	33.6
Cc1cc(C)c(C#N)c(SCc2nnc(-c3ccccc3)o2)n1	76.5*	99.9*	60.0	89.6*	38.4	59.2*
COc1ccccc1N1C[C@@H]2C[C@@H](c3ccco3)N3CCC[C@@]23C1=O	5.3	-21.4	-8.5	-20.0	13.3	1.0
Cc1cc(C(=O)Cn2cnc3cc(F)ccc3c2=O)c(C)n1C1CC1	-70.9	-19.5	92.9*	-24.8	-247.5	-21.2
COc1ccc(CC(=O)Nc2ccc(-c3nnc(-c4ccccc4)o3)cc2)cc1OC	-19.7	-1.4	5.2	-28.7	-61.4	-9.5
CCCCn1c(SCC(N)=O)nc2ccc(N3CCOCC3)cc2c1=O	0.5	2.7	-7.6	-5.7	2.3	-1.8
COC(=O)CSc1nc(-c2ccc(F)cc2)cc(C(F)(F)F)n1	-1.2	-13.3	-9.9	5.3	0.4	-1.4
COc1ccc(CCNC(=O)c2ccc(Cl)c(S(=O)(=O)N(C)c3ccccc3)c2)cc1	2.8	57.9*	1.7	52.6*	15.1	-4.9
N[C@@H](Cc1ccccc1)c1nnc(SC/C=C/c2ccccc2)o1	13.8	7.4	-6.6	3.0	10.0	-0.7
CCCCNc1c(-c2ccc(OC)c(SC3CCCCC3)c2)nc2cc(C)ccn12	4.6	27.1	37.0	17.4	56.2*	-2.1
O=C(COc1ccccc1)N=C1SC2CS(=O)(=O)CC2N1c1ccc(F)cc1 (centres undefined)	0.6	-15.9	-8.2	9.4	-5.2	0.7
CCCCNC(=O)COC(=O)c1c2c(nc3ccccc13)CCC2	-3.8	24.4	29.6	10.2	10.2	-4.2
COc1cccc(/C=C2\Sc3ccc(C(=O)NCc4cccnc4)cc3N(C)C2=O)c1	1.7	4.2	-0.8	18.2	19.1	21.2
COc1cc2c3nnc(-c4ccc(F)cc4)c-3cn(Cc3cccc(C)c3)c2cc1OC	.	-372.6	26.1	-36.1	100.2*	-58.3
CCOc1ccc2oc(C(=O)NCC(C)(C)CN(C)C)c(C)c2c1	1.2	1.0	-16.2	-1.0	-28.6	-8.9
CC(C)c1ccc(/C=N/NC(=O)c2ccccn2)cc1	-3.6	77.4*	.	46.4	-39.2	30.5
Cc1coc2c(C)c3oc(=O)cc(-c4ccccc4)c3cc12	11.8	-25.7	-15.6	22.0	74.5*	2.3
COCCN(CCOC)C(=O)c1ccc(CSc2nc3ccccc3s2)cc1	-7.5	-9.9	-7.3	-25.0	-121.9	5.1
C[C@@H]1CN([C@@H](C)CO)S(=O)(=O)c2ccc(/C=C/c3ccccc3)cc2O[C@@H]1CN(C)Cc1ccc(C(=O)O)cc1	.	30.1	-5.0	35.7	12.7	54.8*
COc1ccccc1[C@@]1(C)ON(c2ccccc2C(F)(F)F)C1=O	15.7	34.6	-21.9	10.6	77.2*	1.8
O=C1CC(=O)C(n2cncn2)C(c2ccc(Cl)cc2Cl)C1 (centres undefined)	2.2	63.9*	-4.5	-1.2	-5.0	-1.4
CC1CCN(C(=O)c2ncn3c2c(=O)[nH]c2cccnc23)CC1	.	11.6	-20.3	-9.6	-2.9	-5.4
CCC1CCCCN1CCCNC(=O)C1CCN(Cc2nc(-c3ccc(Cl)cc3)oc2C)CC1 (centres undefined)	99.5*	-2.4	-11.9	-50.8	79.7*	-68.3
CC1(Cc2ccc(Cl)cc2)C(=O)Nc2ccc(-c3ccc(F)c(Cl)c3)cc21 (centres undefined)	.	2.7	13.8	-0.6	7.4	.
